Compound activity (PubChem BioAssay)
HPGD block – inhibitors of human 15-hydroxyprostaglandin dehydrogenase (HPGD); P15428; purified HPGD, NADH fluorescence kinetic, PGE2 substrate; Potency, µM, for inactives: at the top dose activity change, negative = inhibition, hits mostly inhibitors; 4.3% of 150,000 active; AID 894; active = well fitted inhibition curve with a large enough effect, not every such curve was filed as active; inconclusive = small, poorly fitted or top-dose-only effect, or another doubt; inactive = no such curve, though single readings can be large or run the other way; note: potency is the fitted concentration of half-maximal effect
Target sequence (P15428 whole entry, looked up): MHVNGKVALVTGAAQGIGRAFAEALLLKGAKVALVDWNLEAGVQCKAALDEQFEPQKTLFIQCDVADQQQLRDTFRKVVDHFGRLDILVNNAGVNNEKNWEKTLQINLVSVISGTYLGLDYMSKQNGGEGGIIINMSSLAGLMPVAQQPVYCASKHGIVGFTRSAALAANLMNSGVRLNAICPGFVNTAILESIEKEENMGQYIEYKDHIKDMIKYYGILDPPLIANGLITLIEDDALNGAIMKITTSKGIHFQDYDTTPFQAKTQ
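NADH formation kinetics: reaction with 30 uM PGE2 and 1 mM NAD+ (final), 20 nM enzyme, Tris-HCl pH 8 with Tween 20, after 15 min compound preincubation at room temperature. Fluorescence change, last versus first of five reads.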
12-hLO inh – blocks human 12-lipoxygenase activity; purified 12-hLO, xylenol orange hydroperoxide absorbance; Potency, µM (top dose mostly 57.1 µM), without a hit: at the top dose activity change, negative = inhibition, usual class: inhibitors; 0.12% of 150,000 active; note: potency is the fitted concentration of half-maximal effect; nearly all actives have a fitted effect of over 55% in size
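Xylenol orange chromogenic assay: hydroperoxide from 12hLO oxidises Fe(II), giving red-shifted Fe(III)-XO absorbance. Conditions: 150 nM enzyme, 40 uM arachidonic acid, 25 mM Hepes pH 7.0, 0.01% Triton X-100, 30 min, room temperature.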
IMPase inh – membrane-permeable compound that blocks inositol monophosphatase | P97697 | CHO-M1 cells, IP1 accumulation, HTRF TR-FRET ratio | inhibition (IP1 accumulation), % at 46.1 µM | 120,000 tested, under 10 active | AID 901; active = well fitted curve in the direction sought with a large enough effect in the signal ratio, not every such curve was filed as active; inconclusive = small, poorly fitted or top-dose-only effect, or a change in a side signal; inactive = no such curve, though single readings can be large or run the other way; the % refers to the signal ratio;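 note: cells stimulated with carbachol in lithium chloride buffer; plate controls were DMSO basal wells for no effect and reference inhibitor wells for full effect; higher means more IMPase inhibition seen as more IP1 and lower FRET ratio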
Target sequence (P97697 whole entry, looked up): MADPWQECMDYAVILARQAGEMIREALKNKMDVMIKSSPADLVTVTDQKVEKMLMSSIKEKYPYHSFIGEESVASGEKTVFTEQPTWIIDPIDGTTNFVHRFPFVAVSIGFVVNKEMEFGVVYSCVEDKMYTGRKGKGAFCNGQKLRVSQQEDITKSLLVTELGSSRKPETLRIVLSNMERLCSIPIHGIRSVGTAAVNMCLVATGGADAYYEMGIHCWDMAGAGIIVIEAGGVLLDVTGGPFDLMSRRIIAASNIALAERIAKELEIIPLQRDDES
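In this qHTS, compounds (final up to 46 uM) act on CHO-M1 cells that are then activated through the M1 receptor with carbachol, in pH 7.4 buffer containing 50 mM LiCl, for 30 min. IP1 accumulation is quantified by the IP-One immunoassay.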
PNC assembly inh – blocks assembly of the perinucleolar compartment | activity change (PNC), negative = inhibition, % at 10 µM | AID 2417 | 3.1% of 140,000 active | PC3M PTB-GFP, PNC prevalence imaging, 16 h; hits give low values;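 active = readout at or below -70, meaning at least 70% loss of cells showing the perinucleolar compartment, a nuclear body marking cancer cells; inconclusive = readout between -30 and a set limit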;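 note: plate controls were DMSO wells for no effect and camptothecin positive control wells for full effect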
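PC3M cells stably expressing PTB-GFP, 750–1000 cells/well, treated 16 h at 37 °C with compound (23 nl of library stock), in duplicate. After paraformaldehyde fixation and Hoechst stain, imaged at 20x; PNC prevalence scored by image analysis.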
15-hLO-2 inh – blocks human 15-lipoxygenase 2 activity; O15296; purified 15hLO-2, xylenol orange hydroperoxide absorbance; Potency, µM (series often up to 57.1 µM), without a hit: at the highest dose activity change, negative = inhibition, usual class: inhibitors; 0.56% of 110,000 active; AID 881; note: potency is the fitted concentration of half-maximal effect; nearly all actives have a fitted effect of over 60% in size
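Purified human 15hLO-2 (50 nM final) preincubated with compounds 15 min at room temperature in 25 mM Hepes pH 7.5, 0.01% Triton X-100, then 45 uM arachidonic acid added for 90 min; hydroperoxide detected via ferrous/xylenol orange, 573/405 nm absorbance ratio.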
IMPase Li cell – cell-permeable IMPase inhibitors with lithium potentiation; Potency, µM (titrated, usually from 59.4 µM), for inactives: at the top dose activity, negative = IMPase inhibition, actives largely listed as inhibitors; AID 1457; 0.35% of 210,000 active; CHO-M1 cells, IP1 TR-FRET (IP-One), carbachol + lithium;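 note: IP1 builds up when IMPase is blocked and the TR-FRET signal falls; potency is the fitted concentration of half-maximal effect; plate controls were basal vehicle for no effect and high inhibitor control for full effect; nearly all actives have a fitted effect of over 50% in size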
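Lithium-sensitised IP1 accumulation assay; M1-expressing CHO cells treated 30 min at 37C with compound. Competitive antibody detection by time-resolved FRET followed a 10 min room-temperature lysis step.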
The depositor's hits bear a star; ? = inconclusive; nt = not tested or not shown; [ ] = another dose, or the depositor's remark. A selection: hits, their analogues and other compounds. The true share with any hit is near 5.4%. Unless noted, calls come from the whole dose curve; as a rule, active = well fitted curve in the direction sought with a large enough effect; inconclusive = small, poorly fitted or top-dose-only effect, or another doubt; inactive = no such curve, though single readings can be large; an effect the other way counts as inactive or inconclusive. Unless noted, % is set by controls: 0 for no effect and ±100 for the full control effect.

SMILES	HPGD block	12-hLO inh	IMPase inh	PNC assembly inh	15-hLO-2 inh	IMPase Li cell
COc1ccccc1/C=C\C=N\n1c(-c2ccc(Cl)cc2Cl)n[nH]c1=S	4µM*	?	nt	20	nt	6%
N#CC1=C(N)SC(N)=C(C#N)C1Cc1ccccc1	11µM*	-23%	-9	34	?	-19%[38.3 µM]
CCCCNC(=O)Cc1coc2ccc3ccccc3c12	14µM*	0%	-16	33	-12%	-5%[38.3 µM]
C[N+](C)(C)[C@H](Cc1c[nH]c(=S)[nH]1)C(=O)O	-5%	-4%[11.4 µM]	nt	nt	-5%[11.4 µM]	-1%
O=C(C1CCC1)N1CCC(c2nc3c(nnn3Cc3c(F)cccc3Cl)c(=O)[nH]2)CC1	-18%	-1%	3	?	-8%	-5%[38.3 µM]
COc1ccc(NC(=O)N2CCc3nc(-c4ccccc4)c4c(c3C2)CO[C@@H](C)C4)cc1	-5%	2%[11.4 µM]	nt	nt	nt	-2%
CC1CCN(c2ncnc3c2cnn3-c2ccccc2)CC1	28µM*	-8%	2	7	4%	-6%[38.3 µM]
NCCCc1c(-c2ccccc2)nc(N)[nH]c1=O	-11%	-1%[11.4 µM]	nt	nt	-8%[11.4 µM]	-1%
COc1ccc(-c2cc(C(F)(F)F)n3nc(C(=O)NCc4ccco4)cc3n2)cc1	?	-4%	-5	-114*	-10%	0%[38.3 µM]
CCOC(=O)/C(=N/Nc1ccc(C)cc1)S(=O)(=O)c1ccc(Cl)cc1	-11%	-15%	8	25	-9%	32%[38.3 µM]
CC(C)C[C@@H](CC(=O)N[C@@H](CCCN)CC(=O)N[C@@H]1CCCC[C@H]1C(=O)N[C@H](CC(=O)N[C@@H](CCC(=O)O)CC(=O)O)CC(C)C)NC(=O)[C@@H]1CCCC[C@H]1N	-9%	0%	nt	nt	nt	4%
CCOc1cccc2oc(-c3ccccc3Cl)cc(=O)c12	45µM*	-13%[0.00818 µM]	nt	nt	-11%[0.0915 µM]	21%
CCc1ccc(NC(=O)c2cnn3ccccc23)cc1	-5%	1%	3	-14	0%	-7%[38.3 µM]
C#C[C@]1(O)CC[C@@H]2[C@H]3CCC4=Cc5oncc5C[C@]4(C)[C@@H]3CC[C@@]21C	-2%	-5%[25.6 µM]	nt	nt	-7%[25.6 µM]	nt
Cc1ccc(S(=O)(=O)N2CCC(C(=O)Nc3ccc(C)c(Cl)c3)CC2)cc1	nt	nt	3	nt	nt	nt
COc1cc(C(=O)OC2CC[C@]3(C)C4CCC5[C@]6(O)CC(O)[C@]7(O)C(CN8CC(C)CCC8[C@]7(C)O)[C@]6(O)C[C@@]53O[C@]24O)cc(OC)c1OC (stereo not given in full)	-4%	-4%	nt	nt	10%	20%
CCOC(=O)c1c(NC(=O)COC)sc(C(C)=O)c1C	?	0%	-12	-6	2%	15%[38.3 µM]
CCSc1ccccc1C(=O)Nc1cccnc1	-13%	0%	?	-100*	nt	1%
c1ccc(OCc2nc3c4c(ncn3n2)-c2ccccc2CC42CCCC2)cc1	-30%	1%	nt	-125*	nt	13%
CC(C)C(=O)N1CCN(c2ccc(NC(=O)c3cccs3)cc2)CC1	-8%	0%	-4	-100*	nt	11%
CN=C(NC#N)Nc1ccc(C2=NNC(=O)C[C@@H]2C)cc1	-17%	5%	1	nt	14%	11%
NC(N)=NC(N)=Nc1ccc(C(=O)O)cc1	-8%	-1%[11.4 µM]	nt	nt	-2%[11.4 µM]	4%
COc1ccc2[nH]c(-c3ccccc3)c(CCNC(C)=O)c2c1	?	0%	-6	nt	9%	?
CCn1c(SCC(=O)c2ccc(C)cc2)nnc1-c1ccoc1C	32µM*	-3%	6	1	-7%	7%
C=CCn1c(SCC(=O)c2ccccc2)nnc1-c1ccc2c(c1)OCO2	5.6µM*	-11%	-1	-27	-9%	16%[38.3 µM]
SMILES	HPGD block	12-hLO inh	IMPase inh	PNC assembly inh	15-hLO-2 inh	IMPase Li cell
Cc1ccc(NCc2nnc(SCC#N)o2)c(C)c1	-16%	-5%	10	-100*	nt	6%
CCC1CCc2nc3sc(C(=O)Nc4ccc(C)cc4C)c(N)c3cc2C1 (stereo not given)	nt	nt	-13	nt	nt	nt
COc1ccccc1Oc1nc2c(c(=O)n(Cc3ccccc3F)c(=O)n2C)n1C	14µM*	-19%	-4	-30	-29%	1%[38.3 µM]
CCNC(=S)N/N=C/c1c(Cl)cccc1Cl	-10%	-6%	nt	-10	nt	6%
S=c1[nH]nc(C2CCCCC2)n1/N=C/C(Cl)=C\c1ccccc1	-27%	-15%	-3	-27	nt	-9%
Cc1nn(-c2ccccc2)c(C)c1/C=N/NC(=O)c1cc(C(C)(C)C)[nH]n1	-27%	-2%	6	-83*	-2%	40%
O=C1N=c2ccccc2=C1c1c(O)n(-c2cccc(F)c2)[nH]c1=O	5.6µM*	1%	nt	41	nt	2%
CC(C)CNC(=S)NC(=O)c1ccccc1Cl	-8%	-7%	nt	-134*	nt	-10%
CCN(c1cccc(C)c1)S(=O)(=O)c1ccc(O)c(C(=O)O)c1	?	-2%	nt	nt	nt	nt
COc1ccccc1CN1CCCC2(CCN(C(C)=O)CC2)C1	-2%	-1%	nt	nt	4%	17%
CCc1noc2c1/C(=N\O)CC(c1ccccc1)C2 (stereo not given)	-15%	-3%	13	19	-5%	40%[38.3 µM]
Oc1ccc(C2=Nn3c(nnc3-c3ccco3)SC2)cc1O	14µM*	?	17	?	?	61%
Cc1cc(C(F)F)n2ncc(C(=O)NC3CCCCCC3)c2n1	22µM*	-1%	3	19	-4%[2.29 µM]	10%[38.3 µM]
CC(C)NC(=O)CSc1nncn1-c1ccccc1	-6%	1%	2	-97*	5%	4%[38.3 µM]
C/C(Cl)=C/CSc1nc2c(c(=O)[nH]c(=O)n2C)n1C(C)C	-12%	-5%	-2	24	-10%	9%[38.3 µM]
O=C(COC(=O)c1cccc2c1C(=O)c1ccccc1C2=O)NC1CCCCC1	-17%	-1%	4	?	nt	9%
CC(C)C[C@H](NC(=O)C1(c2ccccc2)CCN(C(=O)[C@H]2CSCN2C(=O)OC(C)(C)C)CC1)C(=O)O	0%	2%	nt	-114*	nt	0%
Cc1ccc(S(=O)(=O)NCCNC(=O)c2cc(OCC(F)(F)F)ccc2OCC(F)(F)F)cc1	?	-7%	-9	?	8%	11µM*
Cc1noc(C)c1-c1nccc(NCc2cccs2)n1	nt	nt	nt	nt	2%	26%
Cc1ccc(S(=O)(=O)Nc2ccccc2C(=O)c2ccc(C)c(C)c2)cc1	?	3%[11.4 µM]	nt	nt	-5%[11.4 µM]	14%
COc1cccc(C(=O)Nc2cccc(-c3nnc(-c4ccco4)o3)c2)c1	20µM*	0%	8	-2	-1%	-16%[38.3 µM]
Cc1ccc(C)c(NS(=O)(=O)c2cc(C(N)=O)ccc2C)c1	-11%	-6%	-2	-81*	-2%	7%[38.3 µM]
Cc1cc(C)c2c(C)c(C(=O)NCc3ccncc3)oc2c1	-24%	5%	-4	-100*	nt	2%
